Measurements as given in PubChem BioAssay AID463208 (Broad Institute, 2010).
Active and inactive are the calls of the source.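 The calls were made as follows: active = AC50 at most tenfold above the top tested concentration; inconclusive = flat fit with 30 to 70% activity, or a poor fit; inactive = AC50 over tenfold above the top dose.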

Experiment: inhibition of yeast nuclear histone deacetylase activity – cell lysate, fluorescence, yeast nuclear extract, mechanism study for Sdo1 growth activator project, dose response (AID 463208)
Settings: yeast nuclear extract HDAC activity, fluorogenic substrate

AC50, inactive:
Cc1nn(Cc2ccc(Cl)cc2)c(C)c1NC(=O)CSc1n[nH]c(C)c1[N+](=O)[O-] > 50 µM, CC(=O)N(C1=C(Cl)C(=O)c2ccccc2C1=O)C1CCCCC1 > 50 µM, CC(C(=O)Nc1cccnc1)N1Cc2ccccc2C1=O (stereo not given) > 50 µM, CC(C)C(C(=O)Nc1cccnc1)N1C(=O)c2ccccc2C1=O (stereo not given) > 50 µM, COc1ccc(-c2nc3ccccc3o2)cc1NC(=O)c1ccc(Br)o1 > 50 µM, Cc1ccc(Cn2c(CN3CC(C)OC(C)C3)nc3c2c(=O)n(C)c(=O)n3C)cc1 (stereo not given) > 50 µM, Cc1c(/C=N/NC(=O)c2cccc(F)c2)cnn1C > 50 µM, CC(=O)N(c1ccccc1)C1C(=O)C(=O)c2ccccc2C1=O (stereo not given) > 50 µM, CN(C)CCCNC(=O)C1CCNCC1 > 50 µM, CC(=O)N(C)C1C(=O)C(=O)c2ccccc2C1=O (stereo not given) > 50 µM, Cc1sc(NC(=O)c2ccnn2C)c(C#N)c1-c1ccc(F)cc1 > 50 µM, CCOC(=O)/C=C1\SCC(=O)N1CC(=O)NC12CC3CC(CC(C3)C1)C2 > 50 µM, O=C(CSc1nc(-c2cccs2)cc(C(F)(F)F)n1)NCc1ccco1 > 50 µM, Cn1c(=O)[nH]c(=O)c2c1nc(Sc1nc3ccccc3[nH]1)n2Cc1ccccc1 > 50 µM, COc1ccc(OCC(O)Cn2c(Nc3ccccc3)nc3c2c(=O)n(C)c(=O)n3C)cc1 (stereo not given) > 50 µM
